# According to ChEMBL document CHEMBL1961873, “Compounds: GSK PKIS; Assays: Nanosyn kinase panel” (2012):
# Assays:
# [1] = target: RAC-alpha serine/threonine-protein kinase (Homo sapiens) (UniProt P31749); conditions: at 0.1 µM
# [2] = target: RAC-alpha serine/threonine-protein kinase (Homo sapiens) (UniProt P31749); conditions: at 1 µM
# [3] = target: RAC-beta serine/threonine-protein kinase (Homo sapiens) (UniProt P31751); conditions: at 0.1 µM
# [4] = target: RAC-beta serine/threonine-protein kinase (Homo sapiens) (UniProt P31751); conditions: at 1 µM
# [5] = target: RAC-gamma serine/threonine-protein kinase (Homo sapiens) (UniProt Q9Y243); conditions: at 0.1 µM
# RAC-gamma serine/threonine-protein kinase (Homo sapiens), sequence (Q9Y243 whole entry): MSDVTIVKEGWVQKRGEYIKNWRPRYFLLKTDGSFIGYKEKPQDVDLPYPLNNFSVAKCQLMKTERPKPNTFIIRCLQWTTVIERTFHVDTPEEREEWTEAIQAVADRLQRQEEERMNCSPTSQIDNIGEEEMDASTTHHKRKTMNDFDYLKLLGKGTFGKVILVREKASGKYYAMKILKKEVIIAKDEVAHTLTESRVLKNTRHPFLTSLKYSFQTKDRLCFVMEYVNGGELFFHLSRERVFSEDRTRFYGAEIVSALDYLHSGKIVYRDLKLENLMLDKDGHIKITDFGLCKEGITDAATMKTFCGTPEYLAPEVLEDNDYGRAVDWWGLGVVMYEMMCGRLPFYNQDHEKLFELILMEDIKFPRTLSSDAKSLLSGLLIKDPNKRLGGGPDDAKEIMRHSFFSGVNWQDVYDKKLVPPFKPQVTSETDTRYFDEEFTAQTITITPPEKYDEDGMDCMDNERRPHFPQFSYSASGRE
# [6] = target: RAC-gamma serine/threonine-protein kinase (Homo sapiens) (UniProt Q9Y243); conditions: at 1 µM
# [7] = target: G protein-coupled receptor kinase 6 (Homo sapiens) (UniProt P43250); conditions: at 0.1 µM
# [8] = target: G protein-coupled receptor kinase 6 (Homo sapiens) (UniProt P43250); conditions: at 1 µM
# [9] = target: T1, Rhodopsin kinase GRK7 (Homo sapiens) (UniProt Q8WTQ7); conditions: at 0.1 µM
# T1 sequence (whole entry): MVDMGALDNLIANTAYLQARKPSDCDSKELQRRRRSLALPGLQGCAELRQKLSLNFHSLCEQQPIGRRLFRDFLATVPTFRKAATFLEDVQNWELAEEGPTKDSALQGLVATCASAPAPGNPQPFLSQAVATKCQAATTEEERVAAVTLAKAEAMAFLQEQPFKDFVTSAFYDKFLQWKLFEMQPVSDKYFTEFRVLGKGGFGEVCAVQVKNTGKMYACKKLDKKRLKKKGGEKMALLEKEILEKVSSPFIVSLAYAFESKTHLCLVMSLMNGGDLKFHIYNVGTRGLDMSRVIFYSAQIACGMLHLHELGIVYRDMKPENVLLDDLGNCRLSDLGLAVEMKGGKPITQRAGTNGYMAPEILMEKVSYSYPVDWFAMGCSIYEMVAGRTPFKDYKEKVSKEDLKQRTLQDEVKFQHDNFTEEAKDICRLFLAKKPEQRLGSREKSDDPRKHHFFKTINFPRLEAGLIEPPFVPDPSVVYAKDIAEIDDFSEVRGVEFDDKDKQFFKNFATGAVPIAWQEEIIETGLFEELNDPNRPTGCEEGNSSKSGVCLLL
# [10] = target: T1, Rhodopsin kinase GRK7 (Homo sapiens); conditions: at 1 µM
# [11] = target: Serine/threonine-protein kinase MRCK alpha (Homo sapiens) (UniProt Q5VT25); conditions: at 0.1 µM
# Serine/threonine-protein kinase MRCK alpha (Homo sapiens), sequence (Q5VT25 whole entry): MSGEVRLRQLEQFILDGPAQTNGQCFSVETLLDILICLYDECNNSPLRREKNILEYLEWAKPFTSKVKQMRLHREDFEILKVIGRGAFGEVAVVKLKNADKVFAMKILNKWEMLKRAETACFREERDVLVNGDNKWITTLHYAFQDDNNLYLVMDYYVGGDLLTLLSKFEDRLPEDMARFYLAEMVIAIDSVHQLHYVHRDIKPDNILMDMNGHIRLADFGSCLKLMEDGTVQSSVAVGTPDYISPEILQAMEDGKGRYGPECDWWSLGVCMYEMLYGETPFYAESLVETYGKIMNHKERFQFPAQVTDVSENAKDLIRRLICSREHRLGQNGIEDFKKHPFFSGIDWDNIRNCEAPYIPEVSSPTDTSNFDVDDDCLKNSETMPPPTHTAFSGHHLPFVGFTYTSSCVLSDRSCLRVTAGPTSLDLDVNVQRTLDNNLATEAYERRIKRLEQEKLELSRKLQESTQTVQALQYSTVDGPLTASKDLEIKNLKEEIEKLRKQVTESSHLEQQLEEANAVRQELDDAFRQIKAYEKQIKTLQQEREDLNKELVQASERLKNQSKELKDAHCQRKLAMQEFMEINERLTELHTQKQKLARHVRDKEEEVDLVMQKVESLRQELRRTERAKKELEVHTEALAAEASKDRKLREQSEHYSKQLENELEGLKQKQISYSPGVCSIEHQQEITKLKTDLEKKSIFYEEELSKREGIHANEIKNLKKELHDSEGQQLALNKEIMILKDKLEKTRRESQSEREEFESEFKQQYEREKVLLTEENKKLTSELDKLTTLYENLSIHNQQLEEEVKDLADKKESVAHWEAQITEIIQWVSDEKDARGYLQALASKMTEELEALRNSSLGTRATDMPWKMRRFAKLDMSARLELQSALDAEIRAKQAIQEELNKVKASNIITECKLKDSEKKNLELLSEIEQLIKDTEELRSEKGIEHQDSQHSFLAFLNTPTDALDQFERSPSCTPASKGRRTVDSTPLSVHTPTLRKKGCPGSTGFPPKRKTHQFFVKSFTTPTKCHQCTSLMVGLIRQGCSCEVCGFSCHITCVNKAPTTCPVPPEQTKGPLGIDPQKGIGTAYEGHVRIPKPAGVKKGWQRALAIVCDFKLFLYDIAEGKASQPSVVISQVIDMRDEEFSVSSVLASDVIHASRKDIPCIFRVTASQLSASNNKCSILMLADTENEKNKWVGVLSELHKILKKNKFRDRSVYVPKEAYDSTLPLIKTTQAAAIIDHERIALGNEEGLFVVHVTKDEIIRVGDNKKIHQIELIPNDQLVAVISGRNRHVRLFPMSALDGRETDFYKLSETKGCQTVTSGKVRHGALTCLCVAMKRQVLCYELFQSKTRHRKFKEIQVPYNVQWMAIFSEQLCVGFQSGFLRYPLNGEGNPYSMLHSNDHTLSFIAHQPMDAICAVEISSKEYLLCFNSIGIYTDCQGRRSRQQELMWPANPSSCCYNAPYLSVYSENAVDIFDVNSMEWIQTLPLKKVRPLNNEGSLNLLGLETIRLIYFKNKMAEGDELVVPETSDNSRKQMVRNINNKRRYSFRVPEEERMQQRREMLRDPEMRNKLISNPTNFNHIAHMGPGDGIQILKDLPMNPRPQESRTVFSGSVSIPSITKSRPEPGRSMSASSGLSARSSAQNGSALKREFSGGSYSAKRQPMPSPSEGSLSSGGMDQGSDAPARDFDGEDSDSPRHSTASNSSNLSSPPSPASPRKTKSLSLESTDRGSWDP
# [12] = target: Serine/threonine-protein kinase MRCK alpha (Homo sapiens) (UniProt Q5VT25); conditions: at 1 µM
# [13] = target: Serine/threonine-protein kinase MRCK beta (Homo sapiens) (UniProt Q9Y5S2); conditions: at 0.1 µM
# [14] = target: Serine/threonine-protein kinase MRCK beta (Homo sapiens) (UniProt Q9Y5S2); conditions: at 1 µM
# [15] = target: Ribosomal protein S6 kinase alpha-5 (Homo sapiens) (UniProt O75582); conditions: at 0.1 µM
# Ribosomal protein S6 kinase alpha-5 (Homo sapiens), sequence (O75582 whole entry, looked up): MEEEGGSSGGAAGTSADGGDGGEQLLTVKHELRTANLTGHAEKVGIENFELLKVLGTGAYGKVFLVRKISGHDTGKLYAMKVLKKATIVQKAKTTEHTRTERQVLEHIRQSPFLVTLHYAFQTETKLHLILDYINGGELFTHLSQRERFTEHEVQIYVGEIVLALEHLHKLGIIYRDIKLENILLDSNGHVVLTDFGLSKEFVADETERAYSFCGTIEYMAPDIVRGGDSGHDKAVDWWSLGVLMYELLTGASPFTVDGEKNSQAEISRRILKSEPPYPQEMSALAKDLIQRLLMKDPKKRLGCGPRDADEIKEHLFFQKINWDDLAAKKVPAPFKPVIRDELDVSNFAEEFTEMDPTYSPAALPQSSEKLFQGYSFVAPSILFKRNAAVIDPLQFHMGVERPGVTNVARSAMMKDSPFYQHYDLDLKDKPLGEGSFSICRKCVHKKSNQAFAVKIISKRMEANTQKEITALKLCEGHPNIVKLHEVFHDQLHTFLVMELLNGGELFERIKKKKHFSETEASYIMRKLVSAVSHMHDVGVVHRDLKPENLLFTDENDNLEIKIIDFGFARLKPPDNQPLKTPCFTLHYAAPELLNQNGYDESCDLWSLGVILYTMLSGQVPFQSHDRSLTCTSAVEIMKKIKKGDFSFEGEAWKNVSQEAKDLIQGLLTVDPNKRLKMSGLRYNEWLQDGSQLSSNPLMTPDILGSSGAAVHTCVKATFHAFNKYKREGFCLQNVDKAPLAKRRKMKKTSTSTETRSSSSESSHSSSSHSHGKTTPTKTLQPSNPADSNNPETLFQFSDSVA
# [16] = target: Ribosomal protein S6 kinase alpha-5 (Homo sapiens) (UniProt O75582); conditions: at 1 µM
# [17] = target: Ribosomal protein S6 kinase alpha-4 (Homo sapiens) (UniProt O75676); conditions: at 0.1 µM
# Ribosomal protein S6 kinase alpha-4 (Homo sapiens), sequence (O75676 whole entry, looked up): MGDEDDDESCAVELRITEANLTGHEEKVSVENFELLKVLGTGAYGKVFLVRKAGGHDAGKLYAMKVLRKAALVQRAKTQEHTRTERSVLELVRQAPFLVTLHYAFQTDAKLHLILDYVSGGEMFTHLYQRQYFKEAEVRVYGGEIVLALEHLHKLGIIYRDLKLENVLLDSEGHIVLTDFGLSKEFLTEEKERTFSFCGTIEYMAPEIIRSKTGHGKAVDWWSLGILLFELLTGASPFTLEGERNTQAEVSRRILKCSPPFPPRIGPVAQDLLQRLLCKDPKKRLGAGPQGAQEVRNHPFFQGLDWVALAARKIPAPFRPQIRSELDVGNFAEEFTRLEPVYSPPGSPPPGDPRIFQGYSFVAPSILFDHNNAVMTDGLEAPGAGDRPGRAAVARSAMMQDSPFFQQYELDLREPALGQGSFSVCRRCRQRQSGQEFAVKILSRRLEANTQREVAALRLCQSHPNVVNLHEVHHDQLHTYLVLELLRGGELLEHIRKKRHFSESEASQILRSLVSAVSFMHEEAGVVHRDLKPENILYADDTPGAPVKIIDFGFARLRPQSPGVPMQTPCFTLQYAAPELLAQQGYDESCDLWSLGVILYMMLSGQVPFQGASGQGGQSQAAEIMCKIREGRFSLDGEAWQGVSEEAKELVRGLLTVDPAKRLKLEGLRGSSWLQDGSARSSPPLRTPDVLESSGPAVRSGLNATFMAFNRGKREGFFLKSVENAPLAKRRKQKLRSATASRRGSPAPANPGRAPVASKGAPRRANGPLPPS
# [18] = target: Ribosomal protein S6 kinase alpha-4 (Homo sapiens) (UniProt O75676); conditions: at 1 µM
# [19] = target: Ribosomal protein S6 kinase beta-1 (Homo sapiens) (UniProt P23443); conditions: at 0.1 µM
# [20] = target: Ribosomal protein S6 kinase beta-1 (Homo sapiens) (UniProt P23443); conditions: at 1 µM
# RAC-alpha serine/threonine-protein kinase (Homo sapiens), sequence (P31749 whole entry): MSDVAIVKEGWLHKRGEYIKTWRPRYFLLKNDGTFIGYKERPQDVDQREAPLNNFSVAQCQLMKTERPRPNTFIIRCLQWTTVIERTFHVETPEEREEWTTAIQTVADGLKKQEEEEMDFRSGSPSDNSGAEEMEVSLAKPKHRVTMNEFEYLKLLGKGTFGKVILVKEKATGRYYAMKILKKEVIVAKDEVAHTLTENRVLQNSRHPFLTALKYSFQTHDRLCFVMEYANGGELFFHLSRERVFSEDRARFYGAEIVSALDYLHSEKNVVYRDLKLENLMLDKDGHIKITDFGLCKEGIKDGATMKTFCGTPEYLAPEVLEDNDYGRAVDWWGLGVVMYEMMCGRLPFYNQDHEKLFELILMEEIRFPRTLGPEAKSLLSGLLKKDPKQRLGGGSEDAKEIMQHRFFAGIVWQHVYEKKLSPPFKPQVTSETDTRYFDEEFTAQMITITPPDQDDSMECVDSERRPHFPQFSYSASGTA
# RAC-beta serine/threonine-protein kinase (Homo sapiens), sequence (P31751 whole entry): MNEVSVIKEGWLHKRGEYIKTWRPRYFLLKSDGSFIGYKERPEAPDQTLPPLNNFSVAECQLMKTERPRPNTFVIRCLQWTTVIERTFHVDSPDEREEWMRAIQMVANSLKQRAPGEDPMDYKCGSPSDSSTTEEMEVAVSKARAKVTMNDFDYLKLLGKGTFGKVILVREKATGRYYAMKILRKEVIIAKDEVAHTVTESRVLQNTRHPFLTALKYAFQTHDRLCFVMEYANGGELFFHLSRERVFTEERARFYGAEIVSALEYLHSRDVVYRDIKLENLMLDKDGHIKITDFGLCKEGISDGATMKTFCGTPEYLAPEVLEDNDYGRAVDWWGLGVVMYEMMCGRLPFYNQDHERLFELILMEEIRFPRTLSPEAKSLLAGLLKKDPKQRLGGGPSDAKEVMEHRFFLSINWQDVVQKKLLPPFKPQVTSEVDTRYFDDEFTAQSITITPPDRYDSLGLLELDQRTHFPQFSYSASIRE
Compound,inhibition [1] [%],inhibition [2] [%],inhibition [3] [%],inhibition [4] [%],inhibition [5] [%],inhibition [6] [%],inhibition [7] [%],inhibition [8] [%],inhibition [9] [%],inhibition [10] [%],inhibition [11] [%],inhibition [12] [%],inhibition [13] [%],inhibition [14] [%],inhibition [15] [%],inhibition [16] [%],inhibition [17] [%],inhibition [18] [%],inhibition [19] [%],inhibition [20] [%]
COc1ccc(-c2coc3ncnc(N)c23)cc1,0.76,0.76,2.07,1.94,0.3,2.05,1.34,1.56,3.57,9.28,0.52,-0.11,1.16,1.93,9.6,8.17,1.64,3.84,1.77,2.26
Nc1nc(-c2ccc3c(c2)C(=Cc2cc(Br)c(O)c(Br)c2)C(=O)N3)cs1,-2.07,-1.22,-2.78,-0.83,-2.54,-0.36,0.91,10.7,-6.85,22.8,-0.3,-1.5,0.42,0.83,-1.16,0.13,-1.47,-0.48,-1.65,1.12
CC(C)=Cc1cccc2c1/C(=N/Nc1ccc(S(N)(=O)=O)cc1)C(=O)N2,0.31,0.65,0.76,0.93,2.87,0.49,3.06,8.62,1.04,-0.7,1.91,3.43,-0.74,0.5,7.7,11.4,2.65,15.9,1.06,5.23
CCn1c(-c2nonc2N)nc2cncc(C(=O)N3CCNCC3)c21,0.91,2.57,2.91,2.21,2.05,5.1,6.32,9.53,7.48,9.01,5.33,7.84,0.36,3.02,5.57,7.4,3.28,4.71,2.87,4.44
COc1cc(C=NNc2ncnc3c2cnn3-c2ccccc2)ccc1O,0.7,-1.12,2.4,-2.91,1.08,-1.19,1.52,-6.34,-0.04,-4.38,0.09,3.38,1.02,2.48,-3.81,-1.13,1.6,4.55,2.72,10.3
CC1=C(C(=O)Nc2ccc3[nH]ncc3c2)C(c2ccc(F)cc2)NC(=O)N1 (stereo not given),-0.22,0.8,0.33,1.45,0.5,2.79,5.16,7.3,2.44,6.49,2.04,12.4,5.57,29.9,8.51,34.2,3.34,16.7,1.64,13.8
COc1cc2ncn(-c3cc(O[C@@H](C)c4ccccc4Cl)c(C(N)=O)s3)c2cc1OC,0.32,1.3,1.65,1.94,1.85,1.32,0.89,2.39,9.14,4.64,1.42,0.91,0.43,3.35,11.4,11.6,4.79,5.46,0.94,2.16
COc1cc(C)c(NC(=O)CN(C)C)cc1Nc1nc(Nc2cccc(F)c2C(N)=O)c2cc[nH]c2n1,1.35,0.96,0.81,1.17,0.86,1.72,12.9,51.2,8.5,28.1,-0.22,2.53,-0.26,1.65,1.58,0.97,-0.16,2.07,2.03,3.01
Nc1ncnc2occ(-c3ccc(NC(=O)Nc4cccc(C(F)(F)F)c4)cc3)c12,1.53,0.96,1.75,2.15,0.73,2.7,2.54,0.47,8.48,4.95,-3.03,0.21,0.84,1.21,6.35,19.5,3.31,20.8,21,73.5
COc1cc2ncn(-c3cc(OCc4ccccc4Cl)c(C(N)=O)s3)c2cc1OC,-1.2,-0.21,-0.21,0.92,1.15,-1.17,2.37,5.7,-0.82,9.44,-0.28,2.18,0.86,1.67,-5.34,-5.25,0.79,3.02,0.47,0.64
CN(C)c1cc2c(Nc3ccc4nc(Cc5ccccc5)[nH]c4c3)ncnc2cn1,1.02,0.52,2.3,2.71,1.37,3.27,2.98,6.85,20.5,22.6,-0.16,1.32,0.33,0.93,4.14,4.53,1.93,2.96,2.15,4.96
CC1=C(C(=O)Nc2ccc3[nH]ncc3c2)C(c2ccc3ccccc3c2)CC(=O)N1 (stereo not given),0.52,0.98,0.74,1.1,1.23,3.76,2.91,13.5,2.64,4.56,3.1,22.7,5.85,37.9,10.7,47.6,6.16,34.1,2.41,21.4
Cc1cc(O)cc(C)c1/C=C/c1cncc(-c2nn[nH]n2)c1,-2.92,-4.1,-1.95,-2.32,-2.52,-2.46,1.06,5.14,2.35,4.65,-0.28,-0.43,0.47,0.57,3.79,1.87,1.46,2.78,1.11,1.97
